# Most compounds without a hit are left out; they make up all but 1.6% or so of the library.
# CR mimetic SO: lowers age-related superoxide in aged yeast cells; superoxide response (% of plate mean), % at 10 µM; AID 2690; S. cerevisiae aged cells, superoxide DHE fluorescence; stronger effect = lower value; 330,000 compounds, 0.18% hits;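 active = superoxide response under a set limit, about three screen SD below normal, cut at about 65% in these data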;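 note: yeast aged for seven days with compound at 30 °C before DHE staining; 100% = average MFI of all compound-treated wells on the plate with controls excluded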
# Efflux pump inh: antifungal efflux pump inhibition, Nile Red retention; S. cerevisiae Candida pump triplex; inhibition, % at 10 µM; 330,000 compounds, 0.44% hits; AID 485275;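 active = plate passing quality check with inhibition over a set limit, or well fluorescence over plate mean plus 4 SD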;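 note: Nile Red retained in pooled yeast measured as flow cytometry median fluorescence; 0% = buffer negative control and 100% = Enniatin B positive control; higher means more Nile Red kept so more efflux inhibition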
# ATG4B inh: blocks human ATG4B protease cleavage of LC3 substrate; ATG4B cleavage of LC3-PLA2, NBD-HPC fluorescence, 1 h; inhibition, % at 8.33 µM; 340,000 compounds, 0.51% hits; AID 504462; in the data active = inhibition above about 40%
# Target sequence (Q9Y4P1 whole entry, looked up): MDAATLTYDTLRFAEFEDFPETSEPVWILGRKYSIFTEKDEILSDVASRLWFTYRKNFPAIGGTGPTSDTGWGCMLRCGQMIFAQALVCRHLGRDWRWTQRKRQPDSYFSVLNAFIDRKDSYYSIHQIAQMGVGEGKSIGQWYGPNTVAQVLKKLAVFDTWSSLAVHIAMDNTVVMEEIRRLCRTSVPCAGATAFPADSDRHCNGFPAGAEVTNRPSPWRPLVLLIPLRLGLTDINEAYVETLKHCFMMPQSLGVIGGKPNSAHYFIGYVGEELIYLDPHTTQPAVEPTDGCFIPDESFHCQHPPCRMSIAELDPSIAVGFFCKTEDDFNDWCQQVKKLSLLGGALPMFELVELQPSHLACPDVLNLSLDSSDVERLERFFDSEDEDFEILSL
# GRK2 aptamer HTS: human GRK2 inhibition via aptamer displacement; AID 488847; bead flow cytometry, FAM-aptamer displacement from GRK2; P25098; inhibition of aptamer binding, % at 10 µM; 330,000 compounds, 0.59% hits;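 active = inhibition of aptamer binding above 40%, roughly 3 SD of noise, on plates passing a quality check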;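 note: median bead fluorescence of bound FAM aptamer so fluorescent compounds give negative values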
# * hit, by the source's call; · = not tested or not shown.
SMILES,CR mimetic SO,Efflux pump inh,ATG4B inh,GRK2 aptamer HTS
CCOC(=O)CSc1nnc(CSc2nc3sc4c(c3c(=O)[nH]2)CCC4)n1-c1ccccc1,111.9,-0.2,6.7,0.0
NS(=O)(=O)c1ccc(N/C=C\C(=O)c2ccc3ccccc3c2)cc1,88.9,0.6,12.1,49.0*
CCN(CC)C(=O)[C@H]1C[C@H](CC(=O)NC(C)(C)C)C(=O)N2CCc3c([nH]c4cc(-c5ccco5)ccc34)[C@]12C,92.8,0.2,-5.1,44.0*
CCC(=O)N1Cc2ccccc2-c2ccccc2C1=O,95.2,0.1,41.4*,1.0
Cn1c(=O)c(C(=O)NNC(=O)c2ccc(Br)cc2)c(O)c2ccccc21,82.8,0.1,10.2,47.0*
COc1ccc(CNC(=O)/C=C/c2ccco2)cc1OC,83.7,-0.1,6.9,0.0
O=C(O)C1=CC(=C(c2ccc(O)c(C(=O)O)c2)c2ccc(O)c(C(=O)O)c2)C=CC1=O,96.0,-0.1,·,99.0*
O=S(=O)(NCCCc1ccccc1)c1ccccc1,95.5,0.0,8.4,0.0
CCOCCCNC(=O)C1CCN(S(=O)(=O)c2ccc3nc4c(c(C(=O)O)c3c2)CCCCC4)CC1,88.8,0.1,-0.8,0.0
O=C1CC(=O)N(Cc2cccs2)C(=O)N1,88.6,0.0,0.3,1.0
Cc1ccc(CSCCC(=O)NCCC2=CCCCC2)cc1,101.6,0.4,16.0,0.0
CC(C)[C@H](NC(=O)OCc1ccccc1)C(=O)N[C@@H](Cc1c[nH]c2ccccc12)C(=O)O,105.3,0.1,-12.8,2.0
O=C(Nc1ccc(S(=O)(=O)N2CCCCC2)cc1)C1CC(=O)N(Cc2ccccc2)C1 (configuration not stated),95.5,-0.1,-0.1,2.0
COc1ccc(-c2nc3ccccc3c(=O)n2NC(=O)c2cccnc2Cl)cc1OC,78.2,0.0,-3.8,2.0
CN1C(=O)C(Cl)(Cl)C(=O)c2ccccc21,·,·,-4.0,·
COc1cc2oc3ccccc3c(=O)c2cc1OC,113.5,0.1,-6.5,86.0*
O=C1c2ccccc2C(=O)N1CSc1nnc(Nc2ccccc2F)s1,61.0*,0.1,1.8,0.0
CCCCCC[N+](C)(C)CCSSCC[N+](C)(C)CCCCCC,112.5,0.1,-15.6,0.0
CC(C)NC(=O)NC(=O)COC(=O)c1cccc(OC(F)F)c1,103.2,-0.1,6.1,2.0
CCC(=O)c1cc2c(C)cc(=O)oc2c(C)c1OC(C)=O,115.8,-0.1,0.5,83.0*
O=C(O)c1cc(O)c2c(c1)[C@@H]([C@H]1c3cc(C(=O)O)cc(O)c3C(=O)c3c(O[C@@H]4O[C@H](CO)[C@@H](O)[C@H](O)[C@H]4O)cccc31)c1cccc(OC3O[C@H](CO)[C@@H](O)[C@H](O)[C@H]3O)c1C2=O (some centres not stated),111.7,0.1,3.6,97.0*
CC(C(=O)O)N1C(=O)/C(=C/C=C/c2ccco2)SC1=S (configuration not stated),103.5,0.1,71.6*,98.0*
O=C1c2cccc3c([N+](=O)[O-])ccc(c23)C(=O)N1c1nccs1,112.7,1.2*,-0.5,6.0
CCC(=O)c1cc2c(C)cc(=O)oc2c(C)c1OC(=O)C(C)C,111.0,-0.6,-9.9,1.0
Cn1ncc(C#N)c1NC(=O)C1CC(c2ccccc2Cl)=NO1 (configuration not stated),44.5*,-0.1,-1.6,0.0
SMILES,CR mimetic SO,Efflux pump inh,ATG4B inh,GRK2 aptamer HTS
COc1ccc(C2=NOC(Cn3nc(C(=O)NCc4ccc(C)cc4)cc3-c3ccccc3)C2)cc1 (configuration not stated),·,·,8.2,·
O=C(C1CCN(S(=O)(=O)c2ccc(Br)s2)CC1)N1CCc2ccccc21,85.6,0.4,41.2*,0.0
C[C@]12c3[nH]c4cc(-c5ccco5)ccc4c3CCN1C(=O)[C@@H](CC(=O)NCCCn1ccnc1)C[C@@H]2C(=O)N1CCOCC1,109.0,0.0,-8.4,0.0
O=C(/C=C/c1cc[n+](CC(=O)c2ccc3cccc4c3c2CC4)cc1)c1ccc2cccc3c2c1CC3,116.4,0.3,32.0,94.0*
CCOc1ccc(NC(=O)[C@H](Cc2ccccc2)NC(=O)C2CCNCC2)cc1,88.0,0.0,4.2,0.0
CCCOc1ccc(C(=O)Nc2ccc(S(=O)(=O)Nc3cc(C)nc(C)n3)cc2)cc1,62.4*,0.0,2.2,5.0
C/C(C/C(C)=C1/SC(=S)NC1=O)=C1\SC(=S)NC1=O,·,·,67.6*,·
O=C(Nc1ccc2nc(-c3ccco3)c(-c3ccco3)nc2c1)N1CCCCCC1,118.3,0.2,46.7*,52.0*
Cc1ccnc(NC(=O)CCC(=O)c2cc(C)sc2C)c1,99.5,-0.1,-3.4,2.0
O=C(CSc1nc2ccccc2c(=O)n1-c1ccc(F)cc1)Nc1ccc(N2CCOCC2)cc1,111.5,-0.1,10.1,1.0
CCOc1ccc(C2OCCC(C)O2)cc1OC (configuration not stated),·,·,23.2,·
Oc1ccc(N=C/C=C/c2ccc(Br)cc2)cc1-c1nc2ccccc2s1,99.6,-0.2,·,41.0*
COc1ccc(CNC(=O)C2(CC3CC(c4ccccc4)=NO3)CCNCC2)cc1 (configuration not stated),99.5,-0.1,1.1,0.0
N#Cc1c(-c2cccs2)nc(SCc2ccc(Cl)cc2)[nH]c1=O,·,·,48.7*,·
O=C(COc1cccnc1[N+](=O)[O-])Nc1cccc(S(=O)(=O)N2CCOCC2)c1,93.4,-0.1,-8.3,2.0
CCCCCC#CCC#CCC#CCC#CCCCC(=O)O,117.2,0.0,·,50.0*
O=C1C2CC=C(Cl)CC2C(=O)N1CCC[n+]1cccc2ccccc21 (configuration not stated),100.6,0.3,1.8,83.0*
O=C(N/N=C/C=C\c1ccccc1[N+](=O)[O-])c1ccccn1,105.8,-0.2,-3.7,5.0
Nc1cc(N)nc(SCC(=O)Nc2cc(S(=O)(=O)N3CCOCC3)ccc2Cl)n1,94.3,0.2,-0.7,3.0
CCOc1cc(NC(=O)c2cnccn2)c(OCC)cc1NC(=O)c1cccc(F)c1,117.7,0.0,·,68.0*
O=C(NCCCn1ccnc1)/C(=C\c1cccs1)NC(=O)c1ccco1,98.5,0.5,-0.2,41.0*
C/C(=N\NC(=O)CCCNc1ccc(C)cc1)c1ccccn1,92.1,-0.2,-2.3,1.0
Cc1ccc(C(=O)OCC(=O)c2c[nH]c3ccccc23)cc1S(=O)(=O)N1CCOCC1,·,·,-3.3,·
CC(C(=O)NCc1ccccn1)c1ccc([N+](=O)[O-])cc1 (configuration not stated),93.0,0.0,0.4,0.0
O=C(CSc1nc2ccccc2c(=O)n1-c1ccccc1Cl)Nc1cccc(S(=O)(=O)N2CCOCC2)c1,87.8,0.0,1.2,0.0
SMILES,CR mimetic SO,Efflux pump inh,ATG4B inh,GRK2 aptamer HTS
C[C@]12c3[nH]c4ccccc4c3CCN1C(=O)C(CC(=O)NCCc1ccccn1)C[C@@H]2C(=O)N1CCOCC1 (some centres not stated),99.4,-0.3,-3.8,81.0*
Cc1ccc(C2c3c(C)nn(-c4ccc([N+](=O)[O-])cc4)c3N=C3C(=O)Nc4ccccc4N32)cc1 (configuration not stated),99.7,0.5*,·,7.0
Cc1sc2ncnc(N/N=C/c3cccc(O)c3)c2c1C,100.0,-0.2,-25.6,0.0
N#Cc1c(NC(=O)c2ccccc2Cl)n(Cc2ccccc2)c2nc3ccccc3nc12,85.7,-0.5,52.3*,0.0
CCCN(CCC)C(=O)NC1CC(=O)N(c2ccc(OC)cc2)C1 (configuration not stated),106.2,0.1,6.6,1.0
COc1ccc(C2=NN(c3ccc(C=O)cc3)C(c3ccccc3)C2)cc1 (configuration not stated),75.6,0.0,-0.6,3.0

# Compound activity from PubChem BioAssay.
